108 molecules from PubChem BioAssay AID2551 (National Center for Advancing Translational Sciences (NCATS), 2010) can be followed below.

Where “and” joins values, the source holds several entries; their conditions need not be identical. Equal values may be shown once. The campaign covered roughly 310,000 compounds. About 17,000 (5.5%) were called active. About 11% were inconclusive and are not listed. Calls come from the whole dose curve; as a rule, active = well fitted inhibition curve with a large enough effect; inconclusive = small, poorly fitted or top-dose-only effect, or effect the other way; inactive = no such curve, though single readings can be large or run the other way. The entries come from a sample that favours actives as a whole. A call without a number means that no potency is given here. A structure can be active in one record and inactive in another.
Potency is the fitted concentration of half-maximal effect.

Chain of Nuclear receptor ROR-gamma (Mus musculus) (P51450 whole entry, looked up, the tested form may be a part): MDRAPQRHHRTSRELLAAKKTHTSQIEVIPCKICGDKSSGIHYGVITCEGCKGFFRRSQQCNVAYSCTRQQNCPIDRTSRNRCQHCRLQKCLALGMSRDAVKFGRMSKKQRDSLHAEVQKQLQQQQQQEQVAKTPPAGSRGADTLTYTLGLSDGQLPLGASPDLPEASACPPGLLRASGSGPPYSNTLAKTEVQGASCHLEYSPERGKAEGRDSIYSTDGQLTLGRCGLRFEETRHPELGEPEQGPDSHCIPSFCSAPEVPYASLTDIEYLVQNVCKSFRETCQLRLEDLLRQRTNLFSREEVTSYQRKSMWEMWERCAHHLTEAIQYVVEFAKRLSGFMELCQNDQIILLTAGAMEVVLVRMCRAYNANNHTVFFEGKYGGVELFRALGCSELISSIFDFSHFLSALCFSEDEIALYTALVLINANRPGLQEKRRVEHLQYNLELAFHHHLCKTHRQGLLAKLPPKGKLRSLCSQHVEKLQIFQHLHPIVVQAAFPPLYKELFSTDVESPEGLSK

In the test the target is Nuclear receptor ROR-gamma (Mus musculus) (UniProt P51450). The test can be described thus: qHTS for inhibitors of ROR gamma transcriptional activity. Note: nearly all actives have a fitted effect of over 60% in size. The note with it: Drosophila S2 Gal4-RORgamma UAS-luciferase reporter, 20 h; series mostly up to 53.6 µM. The gist of the method:
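ROR gamma transcriptional activity was tracked as Gal4-UAS luciferase output in stably transfected Drosophila Schneider cells, with compound added 1 hr before 700 uM copper sulfate induction and a 20 hr ambient-temperature incubation.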
`CC(C)=C(NC(=O)c1ccco1)C(=O)NCCc1nc2ccccc2[nH]1`: the Potency result was “inactive”.

Turning to `CC(C)N(C(=O)Cn1cc(S(=O)(=O)CC(=O)N2CCOCC2)c2ccccc21)C(C)C`, the Potency entry is “inactive”.

As for `O=C(Nc1cnccn1)c1cccnc1`, the Potency result is “inactive”.

`COc1ccc(N(Cc2ccc(N(C)C)cc2)C(=O)c2ccc(S(C)(=O)=O)cc2)cc1`: the Potency entry is “inactive”.

With `CC/C(=N\NC(=O)c1ccccc1Cl)c1ccc(Br)s1`, the Potency is 11.2 µM (active).

Regarding `S=c1[nH]nc(COc2ccccc2)n1-c1ccccc1`, the Potency was 3.98 µM (active).

As for `COc1ccc(S(=O)(=O)N(CC(=O)N/N=C/c2ccccc2C(=O)O)c2ccccc2OC)cc1`, the Potency entry is “inactive”.

Turning to `COc1cc(OC)cc(C(=O)Nc2ccc(S(=O)(=O)Nc3cc(C)on3)cc2)c1`, the Potency entry is “inactive”.

Turning to `COc1c(O)cc2oc(-c3ccc(O)c(O)c3)cc(=O)c2c1O`, the Potency entry was “inactive and 12.6 µM (active)”.

For `COCCN1C(=O)N[C@@H](CCc2ccccc2)[C@H](C(C)=O)[C@H]1C`, the Potency entry was “inactive”.

Regarding `O=C(CCNC(=O)C1CCN(S(=O)(=O)c2ccccc2)CC1)NC1CC1`, the Potency result was “inactive”.

As to `O=C(CSc1ccc(-c2ccccn2)nn1)Nc1ccccc1`, the Potency entry is “inactive”.

Take `COc1ccc(OC)c(NC(=O)c2cccc(S(=O)(=O)N3CCN(C(C)=O)CC3)c2)c1`: the Potency entry was “inactive”.

On to `CC(C)C[C@H](NC(=O)N1CC(=O)Nc2ccccc21)C(=O)N[C@H](Cc1ccccc1)C(=O)O`, for which the Potency entry is “inactive”.

On to `CCN(C(=O)c1cc([N+](=O)[O-])ccc1NCc1cccnc1)c1ccccc1`, for which the activity change, negative = inhibition was 11.5% [at 1.91 µM] (inactive).

`CCCOc1ccc(-c2c(C(=O)N/N=C/c3ccco3)nnn2-c2nonc2N)cc1`: the Potency was 11.2 µM (active).

Consider `CC(=O)c1cccc(OCc2cc(C(=O)NC(C)Cc3cccnc3)no2)c1` (stereo not drawn), for which the Potency result is “inactive”.

Regarding `Cn1cc(CCC(=O)NC2CC2)c2ccccc21`, the Potency entry is “inactive”.

On to `CCOC(=O)C1(Cc2ccccc2C)CCCN(C(=O)CCc2c(C)noc2C)C1` (stereo not drawn), for which the Potency entry was “inactive”.

With `S=c1nc2ccccc2c2nc(-c3cccnc3)[nH]n12`, the Potency is 0.447 µM (active).

Take `CC(C)c1nc2ccc(C(=O)O)cc2[nH]1`: the Potency is 8.91 µM (active).

Regarding `CS(=O)(=O)N1CCN=C1SCc1ccc(F)cc1`, the Potency entry is “inactive”.

For the molecule `Cc1c(C)c2c(OCC(=O)NCCCO)cc3c(c2oc1=O)CCC(C)(C)O3`, the Potency entry was “inactive”.

As for `O=C(Cn1ccc2cc(S(=O)(=O)N3CCCC3)ccc21)NCc1ccccc1`, the Potency entry was “inactive”.

Consider `O=C(Nc1cccc2cccnc12)c1cccc(N2C(=O)CCC2=O)c1`, for which the Potency result was “inactive”.

Take `CCN1CCN(C(c2cccnc2)c2cc(Cl)c3cccnc3c2O)CC1` (stereo not drawn): the Potency is 2.82 µM (active).

Turning to `CCC(O)CNc1nc(-n2nc(C)cc2C)nc2sc3c(c12)CC(C)(C)OC3` (stereo not drawn), the Potency is 1.58 µM (active).

As to `O=C(CCc1nnc2ccc(NCc3ccco3)nn12)Nc1cc(F)ccc1F`, the Potency result is “inactive”.

For `COc1cc(/C=C2/C(=O)ON=C2C)ccc1OCc1cccc(F)c1`, the Potency result was “inactive”.

`Cc1cc(C)c2c(NC(=O)C3CC3)nn(C)c2n1`: the Potency entry was “inactive”.

With `Cc1cccc(C(=O)Nc2nnc(S(=O)(=O)N3CCCCCC3)s2)c1`, the Potency entry was “inactive”.

In the case of `CCOC(=O)C1CCN(C(=O)COc2cccc3ccccc23)CC1`, the Potency entry is “inactive”.

Turning to `CCCCCc1ccc(-c2ccc(OCC)cc2)nc1`, the Potency entry was “inactive”.

For `COc1cccc(CNc2ncc(-c3ccccc3)n2C)c1`, the Potency result was “inactive”.

For `CN(Cc1ccccc1)C(=O)C1CCCN(c2ncnc3c2nc2n3CCCCC2)C1` (stereo not drawn), the Potency entry was “inactive”.

Take `O=C(Cn1nnc(-c2ccccc2)n1)N/N=C/c1ccc(-c2ccc(Cl)cc2)o1`: the Potency is 7.08 µM (active).

In the case of `S=c1[nH]nc(-c2cc(-c3ccccc3)n[nH]2)n1/N=C/c1c2ccccc2cc2ccccc12`, the Potency is 7.94 µM (active).

`Cc1nc2cc(C(F)(F)F)ccc2n1CCNc1nc(-c2cc(Cl)c(N)c(Cl)c2)cs1`: the Potency was 17.8 µM (active).

Take `COc1ccccc1CNc1ccnc(-c2c(C)noc2C)n1`: the Potency result is “inactive”.

Consider `NC(=O)c1ccccc1NC(=O)c1ccccc1F`, for which the Potency entry is “inactive”.

For the molecule `Cc1ccc2c(=O)cc(C(=O)NCCc3ccc(S(N)(=O)=O)cc3)oc2c1C`, the Potency entry is “inactive”.

Regarding `Cc1ccc(-n2c(-c3ccc(Cl)cc3)n[nH]c2=S)cc1`, the Potency is 3.16 µM (active).

Take `CCN(CC)CCCNC(=O)c1cc2c(=O)[nH]c3ccc(C)cc3c2s1`: the Potency entry is “inactive”.

As for `COc1ccc(C(=O)NC(=S)NC2CCCCC2)cc1`, the Potency is 2.82 µM (active).

Take `CCC(=O)N1CCN(c2ccccc2NC(=O)COc2cccc(C)c2C)CC1`: the Potency entry is “inactive”.

Regarding `O=C(CNC(=O)[C@@H]1Cc2ccccc2CN1)NC1CCCCC1`, the Potency result was “inactive”.

Turning to `CCOc1ccccc1CNS(=O)(=O)c1cc(-c2cc(C)no2)ccc1C`, the Potency result is “inactive”.

`CC(=O)Nc1ccc(NC(=O)CCCNC(=O)c2ccc(Cl)cc2)cc1`: the Potency result is “inactive”.

As for `CCc1cccc(NC(=O)CCCN2C(=O)C(c3ccccc3)Oc3cccnc32)c1` (stereo not drawn), the Potency result was “inactive”.

Consider `COCn1c(C(O)c2ccccc2)cc2ccccc21` (stereo not drawn), for which the Potency result was “inactive”.

For `OCC(CO)NC1C[C@](O)(CO)[C@@H](O)[C@H](O)[C@H]1O` (stereo partly drawn), the activity change, negative = inhibition is 4.55% [at 10 µM] (inactive).

`COc1ccc(-c2nc3c(s2)CCc2onc(-c4ccc(OC)cc4)c2-3)cc1`: the Potency entry was “inactive”.

As to `Cc1cc(Cl)c2oc(C(=O)N(C)C(C)c3ccccn3)c(C)c2c1` (stereo not drawn), the Potency result is “inactive”.

Regarding `Cc1ccc(S(=O)Cc2ccc(C(=O)N3CCN(C4CCCCC4)CC3)o2)cc1` (stereo not drawn), the Potency result was “inactive”.

With `COc1cc(/C=C2/C(=O)ON=C2C)ccc1OCc1ccccc1F`, the Potency was 10 µM (active).

Take `S=C(c1ccc(-c2ccccc2)o1)N1CCCCC1`: the Potency is 10 µM (active).

Consider `CCn1c(=S)[nH]c2sc3c(c2c1=O)CCCCC3`, for which the Potency was 0.447 µM (active).

Regarding `CC(=O)Oc1ccc(-c2cccc(C(=O)N3CCCCC3)c2)cc1`, the Potency result is “inactive”.

In the case of `O=C(CCNC(=O)c1ccc([N+](=O)[O-])cc1)Nc1ccccc1N1CCOCC1`, the Potency entry is “inactive”.

`COc1cccc(NC(=O)c2nn(-c3ccc(OC)cc3OC)c(=O)c3ccccc23)c1`: the Potency entry is “inactive”.

On to `Cc1ccc(NC(=O)Cn2nnc(C(=O)NCc3ccco3)c2N)c(C)c1`, for which the Potency entry was “inactive”.

Regarding `CCCNC(=O)C(=O)Nc1cc2c3c(c1)CCC(=O)N3CCC2`, the Potency result is “inactive”.

As for `O=C(O)c1ccccc1CSc1nc2ccccc2s1`, the Potency entry was “inactive”.

Regarding `CC1CCC(NS(=O)(=O)c2ccc3c(c2)CC(=O)N3)CC1` (stereo not drawn), the Potency result was “inactive”.

With `CC1CCN(CC(O)COc2ccc(C(=O)c3ccccc3)cc2)CC1` (stereo not drawn), the Potency entry was “inactive”.

For `COc1ccc(C2=NN(c3ccccc3)C(c3cccs3)C2)cc1` (stereo not drawn), the Potency result was “inactive”.

In the case of `O=C(Nc1ccccc1F)c1ccc2c(c1)OCO2`, the Potency result is “inactive”.

Regarding `CCOC(=O)CCCN1CC(O)=C(c2nc3ccccc3s2)C1=N`, the Potency entry is “inactive”.

With `COc1ccccc1N1CCN(S(=O)(=O)c2ccc(Cl)cc2)CC1`, the Potency entry is “inactive”.

`COc1cc2c(C(=O)O)c(C)n(C)c2c2ccccc12`: the Potency entry was “inactive”.

With `CCn1c(CNC(=O)c2cc(OC)c(OC)c(OC)c2)cc2cc(C)ccc21`, the Potency result is “inactive”.

On to `COC(=O)c1cn(C(=O)c2ccc(Cl)cc2)c2ccccc12`, for which the Potency entry was “inactive”.

Take `COc1ccc2oc(=N)c(C(=O)Nc3ccc(Br)cc3)cc2c1`: the Potency entry is “inactive”.

With `Cc1ccc(S(=O)(=O)N(CC(=O)Nc2cccnc2)c2ccc(Br)cc2)cc1`, the Potency result was “inactive”.

With `Cc1scc(C(=O)NNC(=S)NCC(C)C)c1C`, the Potency was 1.78 µM (active).

In the case of `CC1CN(C(=O)CCC(=O)NCc2cccnc2)c2ccccc2O1` (stereo not drawn), the Potency entry is “inactive”.

Consider `CCCCn1c(-c2cccc(C)c2)nc2cc3[nH]c(=O)c(C(C)C)nc3cc21`, for which the Potency result was “inactive”.

For `CCOC(=O)C1=C(CCc2ccccc2)NC(=O)NC1c1ccc2ccccc2c1` (stereo not drawn), the Potency entry is “inactive”.

Consider `Cc1cc(-c2ccc(C)c(S(=O)(=O)NCCCN(Cc3ccccc3)C(C)C)c2)on1`, for which the Potency entry was “inactive”.

`Cc1ccc(C)c(NC(=O)NNC(=O)c2ccc3ccccc3c2O)c1`: the Potency entry was “inactive”.

Consider `O=c1c(-c2ccccc2)coc2cc(O)ccc12`, for which the Potency result is “inactive”.

`Cc1c(CCC(=O)N[C@@H](CC(C)C)C(=O)O)c(=O)oc2c(C)c3oc4c(c3cc12)CCCC4`: the Potency result is “inactive”.

Consider `CCOC(=O)c1c(C)[nH]c(C)c1S(=O)(=O)NCCCc1ccco1`, for which the Potency entry was “inactive”.

In the case of `CCOC(=O)[C@@H]1[C@H]2COc3cc(OC)ccc3[C@H]2N2C(=O)N(c3ccc(F)cc3)C(=O)[C@]12C`, the Potency entry was “inactive”.

Turning to `Cc1ccc(S(=O)(=O)NCC(=O)N2CCOCCOCCOCCOCC2)cc1`, the Potency result is “inactive”.

With `Cn1c(=O)c(-c2ccccc2)nc2cnc(N3CCNCC3)nc21`, the Potency entry is “inactive”.

Consider `COc1ccc(N(CC(=O)Nc2ccc(F)c(F)c2)S(=O)(=O)c2c(C)[nH]c(=O)[nH]c2=O)cc1`, for which the Potency entry was “inactive”.

As for `CC(=O)Nc1ccc(S(=O)(=O)N2CCC(C(=O)N[C@@H](Cc3ccccc3)C(=O)O)CC2)cc1`, the Potency entry is “inactive”.

`Nc1c(Cl)cc(-c2csc(N3CCCC3c3nc4cc(Cl)c(Cl)cc4n3CCOCCO)n2)cc1Cl` (stereo not drawn): the Potency is 14.1 µM (active).

On to `Cc1ccc(NC(=O)CSCC(=O)NC2CCCCC2)cc1`, for which the Potency entry was “inactive”.

With `C/C(=N\Nc1nncc2ccccc12)c1ccc(Cl)c([N+](=O)[O-])c1`, the Potency entry is “inactive”.

On to `COC(=O)[C@@H]1CCCN1C(=O)c1cc(COc2cccc3cccnc23)on1`, for which the Potency result is “inactive”.

For `S=C(NC1CCCCC1)NN1CCOCC1`, the Potency is 8.91 µM (active).

In the case of `O=c1c2ccccc2nc(N/N=C/c2ccccc2)n1O`, the Potency was 11.2 µM (active).

For `O=C(NC(=S)Nc1cc(C(F)(F)F)ccc1N1CCOCC1)c1ccc(-c2cccc(Cl)c2)o1`, the Potency is 10 µM (active).

Turning to `Cc1cc(=O)oc2c(C)c(OC(C)C(=O)NC3CCN(Cc4ccccc4)CC3)ccc12` (stereo not drawn), the Potency entry was “inactive”.

For the molecule `CCCCC1(C(=O)OCC)NC(c2ccc(O)cc2)C2C(=O)N(c3ccccc3)C(=O)C21` (stereo not drawn), the Potency result is “inactive”.

With `COc1ccc(C(C(=O)NC2CCCC2)N(CCCO)C(=O)Cn2nnc(-c3ccc(C)o3)n2)cc1` (stereo not drawn), the Potency result was “inactive”.

Turning to `CCc1cc(=O)oc2c(C)c(OCC(=O)NCCN3CCOCC3)ccc12`, the Potency result was “inactive”.

Consider `O=C(CCC1CCCN(C(=O)c2ccc(F)c(F)c2)C1)N1CCN(c2ccccn2)CC1` (stereo not drawn), for which the Potency result is “inactive”.

For `Cc1ccccc1-c1n[nH]c(=S)n1C`, the Potency is 2.82 µM (active).

Take `Cc1onc(C(=O)Nc2ccc3c(c2)OCO3)c1[N+](=O)[O-]`: the Potency result is “inactive”.

As for `CCC(=O)Nc1ccc(C(=O)Nc2cc(C)on2)cc1`, the Potency entry was “inactive”.

For the molecule `COc1cccc(N(CC(=O)NC2CCCC2)C(=O)CCCC(=O)Nc2ccccn2)c1`, the Potency result is “inactive”.

In the case of `CC1CN(C(=S)Nc2ccc(Br)cc2Cl)CC(C)O1` (stereo not drawn), the Potency was 12.6 µM (active).

In the case of `O=C1NCC(=O)N(Cc2ccccc2)/C1=C/c1ccccc1`, the Potency result was “inactive”.

As to `Cc1cc(C)nc(N/N=C/c2c(CO)cnc(C)c2O)n1`, the Potency entry is “inactive”.

`COCC1CCN(C(=O)c2ccc3oc(Cc4ccccc4)nc3c2)C1` (stereo not drawn): the Potency result was “inactive”.
